Assay results taken from the supplement of paper PMC11417369.
± gives the standard deviation of the averaged measurements. Over roughly 25,000 sequences, “ln(normalized median fluorescence intensity)” has its median near 7.9; the highest 2% begin near 11. This excerpt belongs to a sample that is enriched for the highest values.

The sequences below were run on PfAP2-I AP2 domain 3 (GST-tagged) (assay: gcPBM binding intensity (ln(normalized median fluorescence intensity)); higher = stronger DNA binding).
Outline: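 GST-tagged P. falciparum DNA-binding domains produced in E. coli were incubated for 1 h on an Agilent 4 × 180k array of primer-extended double-stranded 36-bp intergenic genomic probes with negative controls. Binding intensity is the highest Masliner-normalised natural-log median intensity across replicate spots of either probe orientation, with bound protein detected by Alexa488 anti-GST antibody at 488 nm.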

Sequence | gcPBM binding intensity (ln)
TATCAAAGTAGAAGAGATCGATGTCATATTGTGATG [GTGCAC_negctrl_site42] | 7.73 ± 0.75
ATGGATTATTTTTAAACATGCAGTAGTGATGAAAAA [TGCATGCA_site346] | 8.36 ± 0.53
TTATTAAATTTTTTTTGTACTTATATATATATATAT [XGTACX_site2443] | 9.23 ± 0.18
TATCAATATTAAAAAGTGCAAAATAAAATATAAAAT [GTGCAC_site9486] | 10.7 ± 0.23
GATAATGAATGATGCACACTAAAAATATTCTACAAC [CACACA_site3622] | 8.66 ± 0.16
TTTATAAAGGGAAAGGTGCAAAAGGTGAAAGTTTTA | 10.9 ± 0.44
TATACAACTTTATGAAGTACAAAAAGTTCTATATAT [XGTACX_site3866] | 7.52 ± 0.44
GACATATATATAAAATGTACATATATATTTACATAT [XGTACX_site7822] | 7.75 ± 0.33
AAAATAAATAAATATACACACCATATATATATTTTT [CACACA_site5573] | 7.61 ± 0.39
TACATTTCATTGTAATCATAAAAAATAAAGAAAAAA [XGTACX_negctrl_site542] | 7.58 ± 0.61
TTGTTTGATATCTTTGTCACGAAAAAAATATATATA [GTGCAC_negctrl_site54] | 7.83 ± 0.64
AAAAATTAACAAAAGGTGCAATTTATTTATTAACGG | 10.3 ± 0.5
AATATAATATAATGCACACATAAAACAAAAAAAAAA [CACACA_site3012] | 11 ± 0.86
TAATTATTTTAAAAAGTGCATTAAAAGATATTAAAT [GTGCAC_site9694] | 11.4 ± 0.56
ATACTTTTAATATGCACATGCAAATATGAAATATCG [TGCATGCA_site603] | 9.22 ± 0.39
ACTTATTGTGGTTTTGCATGTAGCATTTTTACATAC [TGCATGCA_site247] | 8.62 ± 0.91
CATTATAAAAAATAAAAAAGAAATAATTGTATATGC [CACACA_negctrl_site478] | 7.77 ± 0.68
AATATAAATAATTATACACACTTAATATATATATAC [CACACA_site5533] | 7.9 ± 0.33
AAGGAAAAAACAAATACACACAAAAACGCATTATAA [CACACA_site3466] | 7.87 ± 0.71
TATATATTAATCAAAGTGCAATAATAAAATAAAAGT [GTGCAC_site9490] | 10.8 ± 0.34
AATTAGCTATTTAAAAATATATAAAATTTATATATA [CACACA_negctrl_site390] | 7.47 ± 0.2
TGTATGTATAATTGAGTGCACAGAAAAAAAAAAGAA | 11 ± 0.13
AAAAAAAATTATGAAGTGCATTAGTGAATTTGATTG | 10.9 ± 0.3

Sequence | gcPBM binding intensity (ln)
CCATTTGATAATAATGCACACCACATATATTTATAT [CACACA_site9002] | 11 ± 0.4
TAAAAATTAAAAAGGGTGCAAAAAAAAAAAAAAAAA [GTGCAC_site9733] | 11 ± 0.61
TATAAAAATGTGCACACACACACATATTTATATTTA [CACACA_site6826] | 9.365 ± 0.007
TCAACATTTAAAAATAGTACTCATAAACCTTTCGAA [XGTACX_site4111] | 7.42 ± 0.46
GGAAAATTATCAATAGCATGCAAAATGTGAATATTA [TGCATGCA_site901] | 7.61 ± 0.7
TACACACCTAACTATGCATGCATCAATATAGTGGAT [TGCATGCA_site443] | 7.76 ± 0.75
TATTAAAAGTAAAAAACACACATGGATATATACATA [CACACA_site3959] | 7.67 ± 0.64
TAGGCGTTTAATAAAAGTACCCACACATATATTATT [XGTACX_site1932] | 7.68 ± 0.49
GAAAGAAGCATAAATGTACACACATATTTATATATT [CACACA_site8368] | 7.74 ± 0.4
GAAAATAAAATATTAGTGCATTATTTGATCAATAAT | 11.3 ± 0.73
ATATATAACGTGCACACACACATTTACGTATGAATA [CACACA_site6948] | 10.975 ± 0.007
ATTTATATTAAAAGTGTGCACTTTTTTTTTTTTTTT | 9.77 ± 0.085
ATTTTTATTTTTTTTGTGCACATTTTCATTTTCTAT [GTGCAC_site9580] | 10.4 ± 0.47
AAATATTATAAAAAGGTGCATTTTTATTATATGAGT | 10.5 ± 0.35
TTATTTTCTTTCTATGCACACGCACGTATTTGCCCA [CACACA_site9104] | 9.39 ± 0.16
TATACTGTCAATTCTACACACCATAGGGGGAGCATA [CACACA_site1875] | 9.22
TGCTTATATATACGTGCACACATATATATAAGATAT [CACACA_site8516] | 10.9 ± 0.11
ATATATTATATTTAAGTGCATTAATTAAAATGCTTA [GTGCAC_site9403] | 11.1 ± 0.73
ATATATTAAAAGGATTAGGAAAAAATATGATTTATC [TGCATGCA_negctrl_site405] | 7.55 ± 0.78
AGAAGAAATATGTAAAAAATTTTATATTCACACACA [GTGCAC_negctrl_site441] | 8.15 ± 0.33
TTTAATTTATATTTTGTGCACATCTTATTATATATA [GTGCAC_site9630] | 10.5 ± 0.21
ATTCAATATATATACACACACACTTTTAATAATTAA [CACACA_site3770] | 8.1 ± 0.43
